Bioassay records (PubChem BioAssay)
E-sel TNF inh: blocks E-selectin expression induced by TNF alpha; HUVEC TNFa-induced E-selectin immunofluorescence, high content; inhibition, % at 2 µM; actives 0.71% (n = 120,000); AID 1246;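 active = inhibition above the batch mean plus 3 SD, and confirmed as a hit on visual image review, cut at about 43% in these data; inconclusive = passes the inhibition cutoff but fails visual image review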
sEH act: increases human soluble epoxide hydrolase activity | P34913 | activation, % at 2 µM | purified human sEH enzymatic activity, activator screen | AID 717 | actives 0.04% (n = 91,000); in the data active = activation above about 37%
Target sequence (P34913 whole entry, looked up): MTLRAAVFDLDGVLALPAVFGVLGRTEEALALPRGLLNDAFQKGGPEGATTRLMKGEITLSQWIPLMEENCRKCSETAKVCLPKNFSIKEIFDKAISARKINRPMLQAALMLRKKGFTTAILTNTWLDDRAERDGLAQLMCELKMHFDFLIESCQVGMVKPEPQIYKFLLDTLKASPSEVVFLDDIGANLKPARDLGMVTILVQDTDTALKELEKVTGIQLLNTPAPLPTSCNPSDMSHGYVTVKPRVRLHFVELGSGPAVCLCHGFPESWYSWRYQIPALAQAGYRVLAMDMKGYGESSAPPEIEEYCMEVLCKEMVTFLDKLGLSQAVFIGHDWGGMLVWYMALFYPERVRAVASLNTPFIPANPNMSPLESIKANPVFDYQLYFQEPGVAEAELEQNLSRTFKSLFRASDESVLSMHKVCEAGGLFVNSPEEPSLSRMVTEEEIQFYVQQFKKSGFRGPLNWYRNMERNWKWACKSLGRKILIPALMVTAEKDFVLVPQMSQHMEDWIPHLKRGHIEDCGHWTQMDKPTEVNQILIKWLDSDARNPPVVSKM
sEH inhibitor: inhibitors of human soluble epoxide hydrolase; actives 0.34% (n = 91,000); AID 707; P34913; recombinant human sEH enzymatic activity assay; inhibition, % at 2 µM; in the data active = inhibition above about 80%
cytoskel mod: alters cytoskeleton assembly in HUVEC cells | inhibition, % at 2 µM | HUVEC TNFa F-actin phalloidin imaging, high content | actives 0.18% (n = 91,000) | AID 836;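 active = inhibition above the batch mean plus 3 SD and confirmed as a hit by visual image inspection, cut at about 30% in these data, passing the limit was not always enough; inconclusive = above the inhibition threshold but rejected on visual inspection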
sdo1 growth: restores growth of sdo1-depleted yeast | S. cerevisiae sdo1-depleted JHY4D growth rescue, OD600 30 h; hits give high values; pdr5 snq2 efflux-pump mutant strain | z-score at 10 µM | actives 0.21% (n = 140,000);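 active = z-score above 3 at both the 24 hr and the 30 hr optical density reads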
Phagocyt inh: blocks phagocytosis by macrophages | J774A.1 macrophage IgG-bead phagocytosis, imaging | inhibition, % at 5 µM | actives 0.07% (n = 110,000);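 active = inhibition above the mean of the plate negative controls plus 5 SD, cut at about 13% in these data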;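 also: phagocytic index as fraction of beads internalized from green versus red external bead signal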
sdo1 rescue conf: SDO1-depleted yeast growth rescue confirmation | shares compounds with sdo1 growth | S. cerevisiae JHY4D (SDO1-depleted) growth rescue, OD600, 30 h; hits give high values; efflux-deficient strain, SNQ2 and PDR5 mutated | OD recovery (test concentration not listed) | actives 44% (n = 440);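 active = yeast growth recovered at 30 hours, either rising with dose fitted slope above 0.001 or with average optical density gain above 0.07, some results past the limit were not filed as active; inactive = growth falling with dose or no effect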
Of the large screens only hits and unclear results are named; the others gave an inactive call (follow-up assays come after a bar, where shown); [ ] = remark or other dose. Rows were chosen to be rich in hits. Some 0.96% of all compounds tested hit in one or more screens of this group.

COc1ccccc1OCC(=O)NNC(=O)c1ccoc1C	sdo1 growth 5.12 (no result: E-sel TNF inh, sEH act, sEH inhibitor, cytoskel mod) | sdo1 rescue conf inactive
O=C(Nc1ccc2c(c1)OCCO2)C1CCCN(S(=O)(=O)Cc2ccccc2)C1 (stereo unspecified)	none
Cc1cc(C)c(-c2c(O)c3c(n(C)c2=O)CC(C)(C)CC3=O)c(C)c1	sdo1 growth 10 (no result: E-sel TNF inh, sEH act, sEH inhibitor, cytoskel mod) | sdo1 rescue conf 0.08
O=C(Nc1ccccc1)c1ccc(NCC2CCCO2)c([N+](=O)[O-])c1 (stereo unspecified)	sdo1 growth 10.7 (no result: sEH act, sEH inhibitor, cytoskel mod) | sdo1 rescue conf 0.0861
Cc1cc2ncn(C(=O)N3CCCCCC3)c2cc1C	none (no result: Phagocyt inh)
CCOC(=O)c1sc(=S)n(-c2ccccc2)c1N	sdo1 growth 4 (no result: Phagocyt inh) | sdo1 rescue conf inactive
O=C(CN1CCN(c2cccc(Cl)c2)CC1)Nc1ccc([N+](=O)[O-])cc1C(=O)Nc1ccccc1F	sdo1 growth 13.7 (no result: E-sel TNF inh, sEH act, sEH inhibitor, cytoskel mod) | sdo1 rescue conf inactive
Cc1ccc(/C(O)=C2\C(=O)C(=O)N(Cc3cccnc3)C2c2ccccc2[N+](=O)[O-])cc1 (stereo unspecified)	none (no result: E-sel TNF inh, sEH act, sEH inhibitor, cytoskel mod)
COc1ccc(/C=C/C(=O)c2ccc(NC3=NCCCS3)cc2)cc1OC	none (no result: sEH act, sEH inhibitor, cytoskel mod, sdo1 growth, Phagocyt inh)
COC(=O)c1cc(NC(=O)C2CC=CCC2C(=O)O)cc(C(=O)OC)c1 (stereo unspecified)	none
COC(=O)c1ccc(-c2nn(C)c(=O)c3ccccc23)cc1	sdo1 growth 8.5 (no result: E-sel TNF inh) | sdo1 rescue conf 0.076
CCn1c(C(=O)N2CCCC(C(=O)NCCc3ccc(C)cc3)C2)cc2sccc21 (stereo unspecified)	none
O=C(C(c1ccccc1)c1ccccc1)N(Cc1ccco1)C1CCS(=O)(=O)C1 (stereo unspecified)	sdo1 growth 16 | sdo1 rescue conf 0.089
COc1ccc(NC(=O)c2ccc(-n3cccn3)nc2)cc1	none (no result: Phagocyt inh) | sdo1 rescue conf inactive
Cc1n[nH]c(C)c1S(=O)(=O)N1CCCC(C(=O)Nc2ccc3c(c2)OCCO3)C1 (stereo unspecified)	none (no result: E-sel TNF inh) | sdo1 rescue conf 0.0939
Cc1[nH]n(-c2nc(-c3ccc(Cl)cc3)cs2)c(=O)c1N=Nc1ccc(O)cc1	none (no result: sEH act, sEH inhibitor, cytoskel mod, sdo1 growth, Phagocyt inh)
COc1ccccc1NC(=O)c1nn(-c2cccc(C(F)(F)F)c2)ccc1=O	sdo1 growth 7.24 (no result: Phagocyt inh) | sdo1 rescue conf inactive
NS(=O)(=O)c1ccc(NC(=O)CSC2=NC(=O)C(c3ccccc3)C(=O)N2)cc1 (stereo unspecified)	sdo1 growth 8.7 | sdo1 rescue conf inactive
Cn1c(NC(=O)Cc2cccc3ccccc23)cc(=O)n(C)c1=O	none (no result: sEH act, sEH inhibitor, cytoskel mod, sdo1 growth, Phagocyt inh)
Cc1nn(-c2ccccc2)c(C)c1C(=O)OCC(=O)N1c2ccccc2NC(=O)C1(C)C	sdo1 growth 14.2 | sdo1 rescue conf inactive
COCCn1c(SCC(=O)c2ccc3c(c2)OCCO3)nnc1C(C)C	none
CC(C)NC1CS(=O)(=O)CC1O (stereo unspecified)	cytoskel mod inconclusive, sdo1 growth 5.55 | sdo1 rescue conf 0.0945
Cc1ccc(CCNC(=O)C2CCCN(c3nc4ccccc4o3)C2)cc1 (stereo unspecified)	none (no result: E-sel TNF inh, sEH act, sEH inhibitor)
COc1ccccc1NC(=O)c1nn(-c2ccc(F)c(F)c2)ccc1=O	none (no result: E-sel TNF inh)
CCn1c(N)c(C(=O)NCc2ccc3c(c2)OCO3)sc1=S	none | sdo1 rescue conf inactive
CCN(C(=O)Nc1ccccc1)c1ccccc1	none (no result: sEH act, sEH inhibitor, cytoskel mod)
CNC(=O)c1c(NC(=O)c2nc3ccccc3s2)sc2c1CCC2	none (no result: Phagocyt inh) | sdo1 rescue conf inactive
Cc1ccc(Cn2cccc(NC(=O)c3ccco3)c2=O)cc1	none
CSc1nc2ccccc2n1CC(=O)Nc1cc(C(F)(F)F)ccc1N1CCOCC1	none
CC(C)N1CCC(=NNc2ccc(S(=O)(=O)N3CCOCC3)cc2[N+](=O)[O-])CC1	none (no result: E-sel TNF inh, sEH act, sEH inhibitor, cytoskel mod)
O=[N+]([O-])c1cc(Br)c(O)c(/C=N/Nc2nnnn2-c2cccc3ccccc23)c1	none
COc1ccc(NC(=O)CSc2nnc(CN3CCOCC3)n2-c2ccccc2)cc1Cl	sdo1 growth 3.52 | sdo1 rescue conf inactive
COc1ccc(C(CNC(=O)c2cc(C)oc2C)N2CCOCC2)cc1 (stereo unspecified)	none | sdo1 rescue conf 0.0818
COc1ccccc1NC(=O)COC(=O)c1ccccc1OCC(=O)Nc1ccc(SC(F)F)cc1	none (no result: E-sel TNF inh, sEH act, sEH inhibitor, cytoskel mod) | sdo1 rescue conf 0.0728
C=C(C)COc1ccc(-c2nc(N)ncc2Oc2ccc(OC)cc2)c(O)c1	sdo1 growth 3.48 | sdo1 rescue conf inactive
Cc1nn(CC(O)CN2c3ccccc3Sc3ccccc32)c(C)c1Br (stereo unspecified)	sdo1 growth 4.54 | sdo1 rescue conf inactive
Cn1c(CNC(=O)c2ccc(Cl)c(Cl)c2)nnc1SCC(=O)Nc1sc2c(c1C#N)CCCC2	sdo1 growth 4.73 | sdo1 rescue conf inactive
Cc1cccc(C)c1OCC(=O)NNC(=O)c1ccoc1C	none
Cc1nn(Cc2ccccc2Cl)c(C)c1NC(=O)c1ccn(C)n1	none (no result: sEH act, sEH inhibitor, cytoskel mod)
CCOC(=O)C1C(c2cc(OC)c(OC)c(OC)c2)NC(=S)NC1(O)C(F)(F)F (stereo unspecified)	none
COc1ccc(OC)c(-c2c3cc(O)c(=O)cc-3oc3cc(O)c(O)cc23)c1	sdo1 growth 5.68 (no result: sEH act, sEH inhibitor, cytoskel mod) | sdo1 rescue conf inactive
COc1ccc(/C=N/NC(=S)Nc2ccccc2)cc1	none (no result: sEH act, sEH inhibitor, cytoskel mod, sdo1 growth, Phagocyt inh)
CCCCN(C)C(=O)c1cc2cc3ccc(OC)cc3nc2s1	sdo1 growth 15.7 | sdo1 rescue conf 0.0758
Cc1cccc2c(SCC(=O)NCC3CCCO3)nc(-c3ccc(F)cc3)nc12 (stereo unspecified)	none (no result: Phagocyt inh) | sdo1 rescue conf 0.11
O=C(OCC(CO)OC(CO)n1ccc(=O)[nH]c1=O)c1ccccc1 (stereo unspecified)	sdo1 growth 7.69 | sdo1 rescue conf inactive
COc1ccc(NC(=O)/C(Cl)=C(/Cl)S(=O)Cc2ccccc2)cn1 (stereo unspecified)	none (no result: E-sel TNF inh)
N#Cc1nc(-c2cccc3ccccc23)oc1NCCN1CCCCC1	sdo1 growth 11.5 | sdo1 rescue conf 0.097
N#Cc1ccc(-c2ccc(F)cc2)nc1SCC(=O)Nc1sc2c(c1C#N)CCC2	none | sdo1 rescue conf inactive
COc1ccccc1S(=O)(=O)Cc1ccc(C(=O)N2CCOCC2)o1	sdo1 growth 3.19 (no result: E-sel TNF inh, Phagocyt inh) | sdo1 rescue conf inactive
Cc1cnc(C(=O)Nc2cccc(S(=O)(=O)N(C)C)c2)cn1	none (no result: E-sel TNF inh, sEH act, sEH inhibitor, cytoskel mod)
COC(=O)CCCCCc1ccc(C(C)=O)s1	none
O=C(COc1ccc(N2C(=O)c3ccccc3C2=O)cc1)c1ccccc1	none (no result: E-sel TNF inh, sEH act, sEH inhibitor, cytoskel mod)
COc1cc2c(cc1NC(=O)c1cccc([N+](=O)[O-])c1)oc1ccccc12	sdo1 growth 3.01 | sdo1 rescue conf inactive
CCN(CC)CCCNC(=O)c1sc2nc(-c3ccc(F)cc3)cn2c1C	sdo1 growth 3.6 (no result: E-sel TNF inh, cytoskel mod) | sdo1 rescue conf 0.083
NC(=S)Nn1c(-c2ccccc2)nc2ccccc2c1=O	sdo1 growth 11 (no result: sEH act, sEH inhibitor, cytoskel mod) | sdo1 rescue conf inactive
O=c1c2cnn(-c3ccccc3)c2ncn1Cc1ccccc1F	sdo1 growth 9.5 (no result: E-sel TNF inh) | sdo1 rescue conf inactive
Nc1ccccc1-c1nnn(CC(=O)N2CCCc3ccccc32)n1	none (no result: Phagocyt inh)
O=c1c2c(n3cnnc3n1-c1ccccc1)-c1ccccc1CC21CCCCC1	none (no result: Phagocyt inh)
